# Hits are enriched below; roughly 3.7% of the tested compounds scored in any of these assays.
# DRD3 antagonist: antagonists of human D3 dopamine receptor. P35462. D3R cells, DiscoveRx beta-arrestin luminescence, antagonist mode; hits give low values. max response, negative = inhibition, %. 360,000 tested, 2.5% active. AID 652054; in the data active means max response below about -50%; further: on the % scale 0 is the no-effect control and ±100 the full control effect
#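 Cells plated overnight at 1500 cells/well, then exposed to library compounds with dopamine controls for 90 minutes at 37 degrees C. DiscoveRx reagent added for 30–60 minutes at room temperature; luminescence read, quantitative HTS format.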
# B2AR arrestin: agonists driving beta-arrestin recruitment to human beta2-adrenergic receptor; P07550; beta-arrestin recruitment to beta2AR, cell-based reporter; Potency, µM (highest dose often 46.1 µM), for the others: at the highest dose activation, actives largely listed as activators; 330,000 tested, 0.02% active;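 further: potency means the concentration at half of the fitted maximal effect; 0% = DMSO controls and full agonism = EC100 isoproterenol or metaproterenol; nearly all actives have a fitted effect of over 65% in size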
# D3 ag: activates the human D3 dopamine receptor; D3R DiscoveRx beta-arrestin cells, luminescence, 90 min; P35462; max activation, %; 410,000 tested, 0.58% active; in the data active means max activation above about 30%; further: 0% is about no effect
#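 Cells at 1500/well, incubated overnight, then treated with pinned compounds (dopamine as control) for 90 min at 37 degrees C. DiscoveRx reagent added for 30 - 60 minutes at room temperature; luminescence read.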
# BRCA1 expr up: increases BRCA1 expression; MCF7-BRCA1-FFLuc reporter, luminescence, 48 h; response scale: scaled: vehicle 0%, 10 µM genistein 100%; Potency, µM (doses to about 46.1 µM), inactives show top-dose activation, most hits filed as activators; 380,000 tested, 1.1% active; AID 624202; further: potency means the concentration at half of the fitted maximal effect; nearly all actives have a fitted effect of over 80% in size
#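 Quantitative HTS in MCF7 cells stably reporting BRCA1 expression via firefly luciferase. Compound treatment lasts 48 h at 37 °C in phenol-red free MEM. Activation is expressed relative to genistein at 10 microM and DMSO.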
# RGS4 inhibitor: inhibitors of human regulator of G protein signaling 4. P49798. Transcreener GDP fluorescence polarization, RGS4-accelerated GTP hydrolysis. Potency, µM (doses to about 114 µM), for the others: at the top dose activity change, negative = inhibition, hits mostly inhibitors. 390,000 tested, 0.039% active. AID 504845; further: potency means the concentration at half of the fitted maximal effect; on the % scale 0 is the no-effect control and ±100 the full control effect; nearly all actives have a fitted effect of over 75% in size
#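 MLSMR compounds (23 nl, pin-transferred) preincubated 10 min at room temperature with a 500nM (2x) first reagent, then RGS4 at 900nM (2x) plus Transcreener GDP mix added; fluorescence polarization (620/688 nm) read before and after 90 min at 30 °C.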
# PTHR1 agonist: activates the human parathyroid hormone receptor PTHR1. Q03431. HEK293 GP2 PTHR1 cells, GloSensor cAMP luminescence, 1 h. Potency, µM (doses to about 115 µM), inactives show top-dose activation, most hits filed as activators. 410,000 tested, 0.075% active; further: potency means the concentration at half of the fitted maximal effect; nearly all actives have a fitted effect of over 55% in size
# Target sequence (Q03431 whole entry, looked up): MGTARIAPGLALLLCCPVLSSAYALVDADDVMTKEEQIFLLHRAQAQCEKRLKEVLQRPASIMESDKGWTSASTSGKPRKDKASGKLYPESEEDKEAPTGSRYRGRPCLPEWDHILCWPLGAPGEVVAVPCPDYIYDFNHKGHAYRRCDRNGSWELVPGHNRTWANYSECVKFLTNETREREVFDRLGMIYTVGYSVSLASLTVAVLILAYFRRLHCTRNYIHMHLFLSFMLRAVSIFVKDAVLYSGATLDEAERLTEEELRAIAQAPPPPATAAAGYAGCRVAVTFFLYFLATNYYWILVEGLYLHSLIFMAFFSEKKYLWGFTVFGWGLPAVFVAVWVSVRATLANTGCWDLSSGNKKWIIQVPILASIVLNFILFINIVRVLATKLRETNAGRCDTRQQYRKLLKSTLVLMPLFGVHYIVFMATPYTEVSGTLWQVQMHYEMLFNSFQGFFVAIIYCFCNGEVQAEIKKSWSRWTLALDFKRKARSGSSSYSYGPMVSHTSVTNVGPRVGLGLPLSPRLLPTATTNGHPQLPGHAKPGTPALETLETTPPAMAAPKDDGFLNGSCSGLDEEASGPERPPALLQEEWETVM
#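 HEK-293-derived GP2 cells expressing PTHR1 and a GloSensor cAMP reporter, 3,000/well, plated overnight, given luciferin plus IBMX (each 0.5 mM as added) for 1 h at 37 °C, then compound for 1 h at 37 °C. Luminescence was read after 15 min at room temperature.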
# * hit, by the source's call; i = inactive; u = inconclusive; x = no result given; [ ] = another dose, or the depositor's remark. Unless noted, the call rests on the fitted dose curve; in most records, active means well fitted curve in the direction sought with a large enough effect; inconclusive means small, poorly fitted or top-dose-only effect, or another doubt; inactive means no such curve, though single readings can be large; an effect the other way counts as inactive or inconclusive.
SMILES,DRD3 antagonist,B2AR arrestin,D3 ag,BRCA1 expr up,RGS4 inhibitor,PTHR1 agonist
N#C/C(=C\c1cc(Cl)cc(Cl)c1)c1cccnc1,x,x,x,x,i,x
CC1CCCN(CCCOc2ccc(Cl)cc2Br)C1 (stereo unspecified),-68.2*,-1.7%,-9.0,31.7%,9.2%,i
COc1ccc(-c2nc3cnccn3c2NCc2ccccc2)cc1SC1CCCCC1,97.0,-0.7%,40.4*,-58.8%,4.1%,-22.6%
CC1CCN(C(=O)CCc2nnc(-c3ccccc3)o2)CC1,-12.9,-0.5%,-7.6,12.6µM*,-9.9%,-14.8%
CN1c2ccc([N+](=O)[O-])cc2N(C)C1(C)c1ccccc1 (stereo unspecified),-62.1*,0.1%,-20.2,-38.9%,-17.8%,-47.6%
CCSc1nnc(NC(=O)COc2ccccc2[N+](=O)[O-])s1,0.0,0.0%,5.3,84.9%,-13.6%,-4.2%
Cc1ccc(NC(=O)CSCC(=O)NCc2ccco2)cc1,7.6,-0.2%,12.0,1.1%,-3.8%,-4.1%
Nc1c(C(=O)NC2CCCCC2)nsc1C(=O)OCC(=O)NC1CCCCC1,-9.9,-0.3%,8.7,-15.0%,-7.1%,-2.0%
CC1CCC(NC(=O)Cn2c(=O)oc3ccccc32)CC1 (stereo unspecified),-50.7*,-0.2%,-7.6,49.9%,26.9%,-6.1%
O=C(N/N=C/c1ccc(O)cc1)c1cc[n+](Cc2ccccc2)cc1,u,-0.5%,-3.1,-4.5%,7.1%,i
Cc1ccc(-n2ncc3c(NCCc4ccccc4)ncnc32)cc1,x,x,9.4,x,19.1%,-22.4%
COC(=O)c1c(-c2ccc(OC)cc2)sc2cc(OC)c(OC)cc12,84.0,-0.8%,19.4,0.0%,6.4%,i
Nn1c(SCc2c(F)cccc2F)nnc1-c1ccccn1,-9.3,3.5%,-7.7,5.62µM*,-5.2%,-9.3%
Cc1ccc(NC(=O)CSc2nc(=O)cc(N)n2-c2ccccc2)cc1,7.1,-0.1%,-10.1,-4.5%,-14.3%,15.8%
COc1ccc(CCNc2ncnc3c2cnn3-c2cccc(Cl)c2)cc1,x,x,0.5,x,9.6%,i
Cc1ccc(C(C)C)c(OCC(=O)Nc2ccc(-c3nc4ncccc4o3)cc2C)c1,x,x,4.0,7.2%,-13.6%,-9.9%
c1ccn(-c2ccc(-c3ccn[nH]3)cc2)c1,-0.8,-1.0%,2.9,5.01µM*,13.2%[56.9 µM],-9.0%
Brc1ccccc1OCCCn1cnc2ccccc21,31.9,0.3%,-6.0,11.2µM*,-16.9%,-26.3%
COc1ccc(Cl)cc1NC(=S)NCCC(c1ccccc1)c1ccccc1,-64.6*,0.4%,-21.2,-60.9%,10.2%,28.2%
O=S(=O)(Cc1noc(-c2ccc(Cl)cc2)n1)Cc1ccco1,-24.4,-0.6%,-3.2,7.94µM*,u,i
CC1(Oc2cccc(C#N)c2)CCN(Cc2ccc(-c3ccccn3)cc2)C1 (stereo unspecified),-12.0,x,-6.1,-7.0%,x,-0.6%
CCc1nc2c(OCC(=O)c3ccc(Cl)cc3Cl)cccn2c1N(C)C(=O)c1cccs1,-1.6,x,-1.3,-60.0%,x,-16.0%
Cc1nc2sccn2c(=O)c1CCN1CCC(=C(c2ccc(F)cc2)c2ccc(F)cc2)CC1,-93.2*,x,-88.1,-33.1%,u,-2.2%
O=c1cc(-c2ccccc2)oc2ccc(O)cc12,14.4,-1.1%,-5.5,2.82µM*,-25.7%,-8.1%
CCOc1ccc(CNC(=O)CCn2c(=O)c3cccn3c3cccnc32)cc1,x,x,-8.1,x,-8.6%,i
